Assay [1] in a line: qHTS Assay for Identification of Small Molecule Antagonists for Thrombopoietin (TPO) Signaling Pathway (AID 918). Also: potency is read from the fitted curve at half-maximal effect; nearly all actives have a fitted effect of over 60% in size. Particulars: TPO-dependent cell signaling reporter, antagonist mode. In outline:
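Luminescence read-out: GPIIb-promoter luciferase in Ba/F3 cells carrying human TPO receptor. Compounds added with 26 pM TPO (EC50), 24 hrs, 37 C, 5% CO2; cells deprived of IL-3 overnight beforehand. Inhibition of signal scored.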

For assay [2], the target named is Muscarinic acetylcholine receptor M1 (Rattus norvegicus) (UniProt P08482). The assay is described as follows: qHTS Assay for Antagonists of Acetylcholine Muscarinic M1 Receptor: Kinetic Measurement of Intracellular Calcium Response (AID 943).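 Also: Fluo-4 calcium signal as peak divided by basal fluorescence over 4 min; nearly all actives have a fitted effect of over 75% in size.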 Particulars: M1-expressing cells, kinetic intracellular calcium fluorescence; series mostly up to 35.3 µM. The method in brief:
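Read-out: peak over basal Fluo-4 fluorescence, kinetic at 1 Hz for 4 min after EC80 carbachol (100 nM final). Rat M1-CHO cells, dye loaded 1 h at 37C, compound added 10 min before agonist.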
For orientation: In qHTS, concentration-response curves come from the screen itself.

The target is the same in assay [3]. The assay is described as follows: qHTS Assay for Antagonists of Acetylcholine Muscarinic M1 Receptor: Measurement of IP-One Response (AID 944). Also: nearly all actives have a fitted effect of over 75% in size. Conditions: CHO-M1 cells, IP-One HTRF, antagonist mode; series mostly up to 46.1 µM. The method in brief:
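Read-out: HTRF competition between d2-IP1 and Eu-cryptate anti-IP1 antibody, emission 620 and 665 nm. Stimulus was carbachol, EC80 (200 nM), for 30 min in M1-CHO cells (rat receptor), after 10 min compound pre-treatment.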

Assay [4] has as its target Pyruvate kinase (Leishmania mexicana) (UniProt Q27686). The assay is described as follows: qHTS Validation Assay for Inhibitors of Leishmania Mexicana Pyruvate Kinase (AID 945). Particulars: purified L. mexicana pyruvate kinase, enzyme activity, E451W mutant enzyme; series mostly up to 57.5 µM. The method in brief: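 qHTS eight-point titrations against 0.2 nM LmPYK (E451W) in imidazole buffer pH 7.2 with 0.5 mM PEP, 0.1 mM ADP; 1 h, room temperature. Readout: PKLight luminescence, normalized to neutral DMSO wells.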

Assay [5] can be described thus: MultiTox-Fluor Cytotoxicity Assay - LYMP1-001 - Dead Cells (AID 946).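 Also: cells exposed to compound for 16 h.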 Particulars: LYMP1-001 lymphoblastoid cells, dead-cell protease fluorescence; series mostly up to 92.2 µM. The method in brief: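 LYMP1-001 lymphoblastoid cells (2500/well) treated 16 h at 37 C. Dead-cell protease cleavage of bis-AAF-R110 read at Ex/Em 485/520. Normalized to DMSO and 15 uM tetraoctylammonium bromide; AC50 from Hill fits.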

A short description of assay [6]: Cell Viability - LYMP1-002 - Assay at 16 hr (AID 948). Particulars: LYMP1-002 lymphoblastoid cell viability; series mostly up to 92.2 µM. In outline:
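LYMP1-002 human lymphoblastoid cells, 2500/well; 5 hr 37 C; cpd 16 hr 37 C; CellTiter-Glo 30 min RT; luminescence (ATP). Concentration-response, Hill-fit AC50. Pos ctrl tetraoctylammonium bromide.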

Molecules are shown by their SMILES. Inconclusive results are not listed. Entries that show only a call come without a potency. Active and inactive are the calls of the source. Calls follow the shape of the dose curve; as a rule, active = well fitted curve in the direction sought with a large enough effect; inconclusive = small, poorly fitted or top-dose-only effect, or another doubt; inactive = no such curve, though single readings can be large; an effect the other way counts as inactive or inconclusive.

Sequence of Muscarinic acetylcholine receptor M1 (Rattus norvegicus) (P08482 whole entry, looked up): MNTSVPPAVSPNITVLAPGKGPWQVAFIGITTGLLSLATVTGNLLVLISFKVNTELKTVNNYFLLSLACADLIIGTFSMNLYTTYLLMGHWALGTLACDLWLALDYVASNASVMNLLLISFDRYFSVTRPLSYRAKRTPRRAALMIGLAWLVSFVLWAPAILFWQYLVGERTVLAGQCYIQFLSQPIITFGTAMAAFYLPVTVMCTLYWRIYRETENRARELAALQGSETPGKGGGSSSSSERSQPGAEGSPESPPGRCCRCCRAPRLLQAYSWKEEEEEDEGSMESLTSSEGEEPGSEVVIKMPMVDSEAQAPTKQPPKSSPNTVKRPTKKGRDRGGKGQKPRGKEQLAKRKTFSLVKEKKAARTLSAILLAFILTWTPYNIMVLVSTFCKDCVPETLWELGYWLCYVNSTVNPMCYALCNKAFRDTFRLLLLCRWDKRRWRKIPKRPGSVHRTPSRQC
Sequence of Pyruvate kinase (Leishmania mexicana) (Q27686 2-499 E452W): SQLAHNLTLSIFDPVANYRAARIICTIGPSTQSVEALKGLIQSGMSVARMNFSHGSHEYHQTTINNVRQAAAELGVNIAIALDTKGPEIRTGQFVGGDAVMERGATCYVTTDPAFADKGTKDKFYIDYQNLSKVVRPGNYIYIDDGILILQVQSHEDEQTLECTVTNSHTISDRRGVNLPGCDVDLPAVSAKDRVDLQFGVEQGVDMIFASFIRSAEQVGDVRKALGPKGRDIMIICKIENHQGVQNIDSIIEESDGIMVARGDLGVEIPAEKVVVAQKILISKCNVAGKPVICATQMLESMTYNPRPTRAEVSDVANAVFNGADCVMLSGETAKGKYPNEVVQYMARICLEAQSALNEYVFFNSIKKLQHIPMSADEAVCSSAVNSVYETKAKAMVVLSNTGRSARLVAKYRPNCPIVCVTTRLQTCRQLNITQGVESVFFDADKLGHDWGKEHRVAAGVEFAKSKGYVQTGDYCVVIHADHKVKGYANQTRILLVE

For the compound `CN1CCC[C@@H]1CCO[C@](C)(c1ccccc1)c1ccc(Cl)cc1`, the Potency in assay [1] was 10 µM (active). As for `CN=C(N)NCCC[C@H](N)C(=O)O`, in assay [2], the outcome was inactive.

Regarding `NS(=O)(=O)Cc1noc2ccccc12`, the outcome in assay [2] was inactive.

Take `NC(N)=NCc1cccc(I)c1`: the result in assay [2] and in assay [4] was inactive. Further, in assay [3], the Potency result is “inactive”. On to `NCCNc1cccc2ccccc12`, for which the outcome in assay [5] and in assay [6] was inactive.

In the case of `Oc1c(Cl)cc(Cl)c(Cl)c1Cc1c(O)c(Cl)cc(Cl)c1Cl`, the call in assay [6] was inactive.

For the origin of these results see PubChem BioAssay (NCATS).
